In PubChem BioAssay (EPA / NIEHS) one finds outcome and AC50 data, which are given here for four molecules.

The nature of assay [1]: ATG_PPRE_CIS: Attagene CIS-FACTORIAL HepG2 Assay for human Peroxisome Proliferator-activated Response Element (PPRE) (AID 2282958). To be noted: HepG2 PPRE cis-element reporter, Attagene transcription factor profiling; actives raise or lower the signal. In outline: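 HepG2 cells transiently transfected with multiplexed cis-element reporter units measure endogenous transcription factor activity. After 24 h compound exposure, reporter mRNA is quantified by RT-PCR, 6-FAM labeling, HpaI digestion and capillary electrophoresis; bidirectional fits are made against DMSO baseline.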

A short description of assay [2]: ATG_RORE_CIS: Attagene CIS-FACTORIAL HepG2 Assay for human RAR-related Orphan Receptor Element (RORE) (AID 2282959). To be noted: HepG2 Attagene cis-factorial RORE reporter, mRNA; actives raise or lower the signal. In outline:
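HepG2 cells transiently transfected with multiple cis-element reporter transcription units, exposed to chemical for 24 h. Reporter mRNA quantified by RT-PCR, 6-FAM primer-extension labeling, HpaI digestion and capillary electrophoresis; bidirectional fit versus DMSO baseline.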

The nature of assay [3]: ATG_Sox_CIS: Attagene CIS-FACTORIAL HepG2 Assay for human SRY-box transcription factor (SOX) (AID 2282960). The conditions noted are these: HepG2 Attagene cis-factorial SOX reporter, mRNA; actives raise or lower the signal. In outline: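 HepG2 cells transiently transfected with cis-element-driven multiple reporter transcription units, dosed 24 h; reporter mRNA measured by RT-PCR, FAM labelling, HpaI digestion and capillary electrophoresis. Bidirectional fit versus DMSO baseline.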

In assay [4] the target is Transcription factor Sp1 (Homo sapiens) (UniProt P08047). Briefly: ATG_Sp1_CIS: Attagene CIS-FACTORIAL HepG2 Assay for human Specificity Protein 1 (Sp1) (AID 2282961). To be noted: HepG2 Sp1 cis-reporter transcription, actives raise or lower the signal. Put shortly:
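HepG2 cells transiently transfected with multiple reporter transcription units driven by cis-regulatory elements; Sp1-responsive reporter mRNA measured 24 h after dosing by RT-PCR and capillary electrophoresis fluorescence, fitted bidirectionally against DMSO baseline.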

A short description of assay [5]: ATG_SREBP_CIS: Attagene CIS-FACTORIAL HepG2 Assay for human Sterol Regulatory Element Binding (SREBP) (AID 2282962). The conditions noted are these: HepG2 Attagene cis-factorial SREBP reporter, mRNA; actives raise or lower the signal. In outline:
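mRNA induction of transfected cis-promoter reporters in HepG2 cells, 24 h post-dose. Detection: RT-PCR with 6-FAM-labelled products, HpaI digest, capillary electrophoresis. DMSO served as negative control and baseline.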

Assay [6] has as its target Signal transducer and activator of transcription 3 (Homo sapiens) (UniProt P40763). Nature of the assay: ATG_STAT3_CIS: Attagene CIS-FACTORIAL HepG2 Assay for human Signal Transducer and Activator of Transcription 3 (STAT3) (AID 2282963). The conditions noted are these: HepG2, Attagene cis-factorial STAT3 reporter transcription; actives raise or lower the signal. Put shortly: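 HepG2 cells transiently transfected with multiple cis-element-driven reporter units report endogenous transcription factor activity. After 24 h compound exposure, reporter mRNA is measured by RT-PCR, 6-FAM labelling, HpaI digestion and capillary electrophoresis. Fitted bidirectionally versus DMSO.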

A short description of assay [7]: ATG_TA_CIS: Attagene CIS-FACTORIAL HepG2 Assay for human TA Basal Promoter (AID 2282964). To be noted: HepG2 Attagene CIS-factorial TA basal promoter reporter; actives raise or lower the signal. In outline:
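Background internal-marker endpoint from a 52-component HepG2 cis-reporter panel. Cells treated 24 h; reporter transcripts quantified via RT-PCR and CE fluorescence against DMSO baseline.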

Assay [8] is described as follows: ATG_TCF_b_cat_CIS: Attagene CIS-FACTORIAL HepG2 Assay for human T-Cell-Factor with beta-catenin (TCF/b-cat) (AID 2282965). To be noted: HepG2 TCF/beta-catenin cis-reporter transcription, actives raise or lower the signal. In outline: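 HepG2 cells transiently transfected with cis-promoter-driven multiplexed reporter units; reporter mRNA measured 24 h after dosing by RT-PCR, FAM labelling, HpaI digestion and capillary electrophoresis. Bidirectional fitting relative to DMSO baseline.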

Assay [9] in a line: ATG_TAL_CIS: Attagene CIS-FACTORIAL HepG2 Assay for human TAL Basal Promoter (AID 2282966).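 Also: background control endpoint measuring basal TAL promoter reporter mRNA not a specific factor.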 The conditions noted are these: HepG2 Attagene cis-factorial TAL promoter reporter; actives raise or lower the signal. In outline:
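HepG2 cells were transiently transfected with promoter-driven multiplexed reporter units and dosed for 24 h. Reporter mRNA was measured by RT-PCR with capillary electrophoresis fluorescence; bidirectional fits used DMSO as baseline, serving as a background control.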

Assay [10] can be described thus: ATG_TGFb_CIS: Attagene CIS-FACTORIAL HepG2 Assay for human Transforming Growth Factor (TGF) (AID 2282967). The conditions noted are these: HepG2 Attagene CIS TGFb reporter, mRNA transcription; actives raise or lower the signal. Put shortly: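 Liver HepG2 line, cis-factorial reporter panel, 24 h dosing. Quantitation: RT-PCR products labeled with 6-FAM, cut with HpaI, resolved by capillary electrophoresis; DMSO-referenced bidirectional analysis.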

The nature of assay [11]: ATG_VDRE_CIS: Attagene CIS-FACTORIAL HepG2 Assay for human Vitamin D Receptor Element (VDRE) (AID 2282968). The conditions noted are these: HepG2 VDRE cis-reporter transcription, actives raise or lower the signal. Put shortly: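 Transiently transfected HepG2 cells carrying cis-regulated reporter transcription units were exposed for 24 h. Reporter mRNA was measured by RT-PCR with fluorescent labelling and capillary electrophoresis, and fitted in both directions against DMSO.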

The target in assay [12] is Estrogen receptor (Homo sapiens) (UniProt P03372). Nature of the assay: ATG_ERa_TRANS: Attagene TRANS-FACTORIAL HepG2 Assay for human Estrogen Receptor alpha (ERa) (AID 2282970; active = hit-call score of the fitted dose curve at least 0.9, where 1 is the maximum). To be noted: HepG2 Attagene TRANS ERa GAL4 reporter, mRNA. Put shortly:
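HepG2 cells transiently transfected with multiplexed GAL4-UAS reporter units; ERa activity read via exogenous chimeric NR-Gal4 protein. After 24 hour compound exposure, reporter mRNA measured by RT-PCR with 6-FAM labelling and capillary electrophoresis; gain-of-signal fitted relative to DMSO.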

Assay [13] addresses X-box-binding protein 1 (Homo sapiens) (UniProt P17861). Nature of the assay: ATG_Xbp1_CIS: Attagene CIS-FACTORIAL HepG2 Assay for human X-box Binding Protein 1 (XBP1) (AID 2282972). To be noted: HepG2 XBP1 cis-element reporter, Attagene multiplex; actives raise or lower the signal. Put shortly: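 Fluorescence-labelled cDNA fragments from reporter transcripts, separated by capillary electrophoresis, give the signal. Source: HepG2 cells transfected with promoter-driven reporter units, harvested 24 h post-dose. DMSO served as reference for bidirectional curve fitting.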

Assay [14] can be described thus: ATG_M_19_TRANS: Attagene TRANS-FACTORIAL HepG2 Assay for M19 Transcription Factor (Internal Marker) (AID 2282974; active = hit-call score of the fitted dose curve at least 0.9, where 1 is the maximum). To be noted: HepG2 Attagene TRANS-FACTORIAL M19 internal marker reporter. Put shortly:
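HepG2 cells transiently transfected with multiple GAL4-UAS reporter transcription units were exposed to chemicals for 24 h. Reporter mRNA was read by RT-PCR, 6-FAM primer extension, HpaI digestion and capillary electrophoresis; gain of signal fitted relative to DMSO.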

Assay [15] in a line: ATG_GAL4_TRANS: Attagene TRANS-FACTORIAL HepG2 Assay for GAL4 (Internal Marker) (AID 2282976; active = hit-call score of the fitted dose curve at least 0.9, where 1 is the maximum). To be noted: HepG2 Attagene TRANS GAL4 internal marker reporter. Put shortly:
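HepG2 cells transiently transfected with multiplexed GAL4-UAS reporter constructs were dosed for 24 h. Reporter mRNA was measured by RT-PCR, 6-FAM primer extension, HpaI digestion and capillary electrophoresis, and gain of signal was fitted relative to DMSO.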

Assay [16] has as its target Bile acid receptor (Homo sapiens) (UniProt Q96RI1). Briefly: ATG_FXR_TRANS: Attagene TRANS-FACTORIAL HepG2 Assay for Farnesoid X Receptor (FXR) (AID 2282979; active = hit-call score of the fitted dose curve at least 0.9, where 1 is the maximum;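 also: hits raise reporter mRNA above DMSO so AC50 marks FXR activation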). To be noted: HepG2 Attagene TRANS FXR-GAL4 reporter transcription. Put shortly:
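HepG2 cells transiently transfected with reporter constructs in which a chimeric FXR-GAL4 protein drives a GAL4-UAS reporter; 24 h compound exposure. Reporter mRNA measured by RT-PCR, FAM labelling, HpaI digestion and capillary electrophoresis; gain-of-signal versus DMSO.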

For assay [17], the target named is Estrogen-related receptor gamma (Homo sapiens) (UniProt P62508). Briefly: ATG_ERRg_TRANS: Attagene TRANS-FACTORIAL HepG2 Assay for human Estrogen-Related Receptor gamma (ERRg) (AID 2282977; active = hit-call score of the fitted dose curve at least 0.9, where 1 is the maximum;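 also: hits increase reporter signal over DMSO so potencies reflect activators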). The conditions noted are these: HepG2 Attagene TRANS reporter, ERRg transactivation. Put shortly: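 HepG2 cells transiently transfected with multiplexed GAL4-UAS reporter units driven by chimeric NR-Gal4 proteins; 24 h exposure. Reporter mRNA quantified by RT-PCR, fluorescent labelling, HpaI digestion and capillary electrophoresis; gain of signal vs DMSO.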
Chain of Estrogen-related receptor gamma (Homo sapiens) (P62508 whole entry, looked up, the tested form may be a part): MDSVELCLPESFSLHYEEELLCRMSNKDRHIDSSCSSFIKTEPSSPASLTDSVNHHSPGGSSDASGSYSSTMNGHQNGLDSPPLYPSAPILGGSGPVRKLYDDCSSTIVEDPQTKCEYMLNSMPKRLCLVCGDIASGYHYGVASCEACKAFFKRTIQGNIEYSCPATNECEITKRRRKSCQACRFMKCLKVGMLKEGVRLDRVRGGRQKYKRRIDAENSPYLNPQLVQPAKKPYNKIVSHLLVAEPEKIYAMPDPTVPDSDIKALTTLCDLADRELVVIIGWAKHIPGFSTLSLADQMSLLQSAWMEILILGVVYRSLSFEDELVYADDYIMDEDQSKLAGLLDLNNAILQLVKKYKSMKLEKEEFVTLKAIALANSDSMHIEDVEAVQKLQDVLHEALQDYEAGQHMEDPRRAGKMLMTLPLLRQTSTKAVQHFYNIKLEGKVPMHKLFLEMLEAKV

In assay [18] the target is Steroid hormone receptor ERR1 (Homo sapiens) (UniProt P11474). Nature of the assay: ATG_ERRa_TRANS: Attagene TRANS-FACTORIAL HepG2 Assay for human Estrogen-Related Receptor alpha (ERRa) (AID 2282971; active = hit-call score of the fitted dose curve at least 0.9, where 1 is the maximum). To be noted: HepG2 Attagene TRANS reporter, ERRa transactivation. In outline:
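HepG2 cells transiently transfected with multiplexed GAL4-UAS reporter units reading chimeric ERRa-Gal4 activity; 24 h compound exposure. Reporter mRNA measured by RT-PCR, 6-FAM labelling, HpaI digest and capillary electrophoresis; gain of signal fitted versus DMSO baseline.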

The target of assay [19] is Nuclear receptor subfamily 1 group I member 3 (Homo sapiens) (UniProt Q14994). Nature of the assay: ATG_CAR_TRANS: Attagene TRANS-FACTORIAL HepG2 Assay for human Constitutive Androstane Receptor (CAR) (AID 2282969; active = hit-call score of the fitted dose curve at least 0.9, where 1 is the maximum;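 also: activators raise reporter mRNA above DMSO so AC50 marks induction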). The conditions noted are these: HepG2 Attagene TRANS-FACTORIAL CAR reporter. Put shortly:
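HepG2 cells transiently transfected with GAL4-UAS reporter units; TRANS format reads activity of exogenous chimeric NR-Gal4 protein. After 24 h dosing, reporter mRNA quantified by RT-PCR, 6-FAM labelling and capillary electrophoresis; gain of signal fitted against DMSO.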

Inconclusive results are not listed. Calls of active or inactive are those of the source. The calls were made as follows, unless noted: active = hit-call score of the fitted dose curve at least 0.9, where 1 is the maximum; inactive = score below 0.9.

Chain of X-box-binding protein 1 (Homo sapiens) (P17861 whole entry, looked up, the tested form may be a part): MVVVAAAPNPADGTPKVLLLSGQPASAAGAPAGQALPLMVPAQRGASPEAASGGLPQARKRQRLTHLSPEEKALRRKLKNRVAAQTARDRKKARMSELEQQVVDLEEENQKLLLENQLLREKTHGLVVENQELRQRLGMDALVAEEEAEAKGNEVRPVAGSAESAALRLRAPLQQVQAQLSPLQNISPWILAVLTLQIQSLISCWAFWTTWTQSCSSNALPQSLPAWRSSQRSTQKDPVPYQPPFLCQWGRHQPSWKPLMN
Chain of Estrogen receptor (Homo sapiens) (P03372 whole entry, looked up, the tested form may be a part): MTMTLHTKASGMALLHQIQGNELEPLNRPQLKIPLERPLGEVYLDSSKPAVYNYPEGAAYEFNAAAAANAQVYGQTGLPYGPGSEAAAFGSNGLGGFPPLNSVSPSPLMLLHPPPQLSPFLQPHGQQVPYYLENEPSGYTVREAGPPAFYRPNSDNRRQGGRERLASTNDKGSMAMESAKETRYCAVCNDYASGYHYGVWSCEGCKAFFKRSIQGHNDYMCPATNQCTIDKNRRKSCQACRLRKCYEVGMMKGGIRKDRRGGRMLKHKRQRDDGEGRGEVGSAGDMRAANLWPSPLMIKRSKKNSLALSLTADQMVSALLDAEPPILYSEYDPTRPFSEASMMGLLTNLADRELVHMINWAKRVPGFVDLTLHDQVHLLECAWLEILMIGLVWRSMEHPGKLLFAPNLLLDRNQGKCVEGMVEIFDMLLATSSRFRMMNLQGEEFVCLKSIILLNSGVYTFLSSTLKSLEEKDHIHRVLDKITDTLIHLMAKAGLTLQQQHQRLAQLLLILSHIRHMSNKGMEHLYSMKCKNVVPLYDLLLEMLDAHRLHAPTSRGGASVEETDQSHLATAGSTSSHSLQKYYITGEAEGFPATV
Chain of Signal transducer and activator of transcription 3 (Homo sapiens) (P40763 whole entry, looked up): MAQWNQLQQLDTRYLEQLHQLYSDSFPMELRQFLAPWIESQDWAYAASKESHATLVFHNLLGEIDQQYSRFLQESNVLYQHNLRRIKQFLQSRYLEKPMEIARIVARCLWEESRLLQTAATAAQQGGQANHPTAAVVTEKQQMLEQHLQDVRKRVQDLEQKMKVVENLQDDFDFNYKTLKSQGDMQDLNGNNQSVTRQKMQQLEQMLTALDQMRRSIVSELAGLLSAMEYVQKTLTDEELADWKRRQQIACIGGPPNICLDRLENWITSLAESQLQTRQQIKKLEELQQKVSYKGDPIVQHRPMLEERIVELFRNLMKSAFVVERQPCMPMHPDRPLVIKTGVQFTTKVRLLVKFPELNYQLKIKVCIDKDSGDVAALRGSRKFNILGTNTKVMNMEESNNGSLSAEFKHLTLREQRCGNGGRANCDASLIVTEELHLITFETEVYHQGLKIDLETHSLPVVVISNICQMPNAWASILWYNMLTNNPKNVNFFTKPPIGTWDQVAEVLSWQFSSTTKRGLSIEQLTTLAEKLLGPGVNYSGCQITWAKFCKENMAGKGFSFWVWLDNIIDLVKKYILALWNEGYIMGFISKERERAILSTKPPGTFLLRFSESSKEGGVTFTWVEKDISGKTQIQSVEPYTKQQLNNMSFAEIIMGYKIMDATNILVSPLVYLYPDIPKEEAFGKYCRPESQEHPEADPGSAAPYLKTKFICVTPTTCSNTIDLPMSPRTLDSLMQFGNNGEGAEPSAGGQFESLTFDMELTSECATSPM
Chain of Transcription factor Sp1 (Homo sapiens) (P08047 whole entry, looked up): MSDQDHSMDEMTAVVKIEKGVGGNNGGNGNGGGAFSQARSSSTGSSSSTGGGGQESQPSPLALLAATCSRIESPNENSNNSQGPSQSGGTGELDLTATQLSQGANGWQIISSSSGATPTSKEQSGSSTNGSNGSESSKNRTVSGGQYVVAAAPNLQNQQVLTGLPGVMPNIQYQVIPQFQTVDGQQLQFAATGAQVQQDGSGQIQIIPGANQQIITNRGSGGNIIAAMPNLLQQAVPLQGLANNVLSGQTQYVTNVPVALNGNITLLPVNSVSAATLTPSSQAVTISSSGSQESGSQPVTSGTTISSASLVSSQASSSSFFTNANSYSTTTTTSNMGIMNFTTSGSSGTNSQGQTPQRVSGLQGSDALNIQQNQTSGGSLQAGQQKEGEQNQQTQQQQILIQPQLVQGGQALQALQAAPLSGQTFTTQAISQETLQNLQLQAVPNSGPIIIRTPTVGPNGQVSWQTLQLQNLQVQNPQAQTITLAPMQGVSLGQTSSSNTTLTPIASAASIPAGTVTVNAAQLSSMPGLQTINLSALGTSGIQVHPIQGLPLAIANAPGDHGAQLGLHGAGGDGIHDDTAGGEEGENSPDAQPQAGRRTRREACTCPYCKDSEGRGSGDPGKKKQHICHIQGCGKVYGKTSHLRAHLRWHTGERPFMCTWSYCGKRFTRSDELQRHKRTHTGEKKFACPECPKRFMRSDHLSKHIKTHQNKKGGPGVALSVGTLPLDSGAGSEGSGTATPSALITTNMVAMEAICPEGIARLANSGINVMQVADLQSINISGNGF
Chain of Bile acid receptor (Homo sapiens) (Q96RI1 whole entry, looked up, the tested form may be a part): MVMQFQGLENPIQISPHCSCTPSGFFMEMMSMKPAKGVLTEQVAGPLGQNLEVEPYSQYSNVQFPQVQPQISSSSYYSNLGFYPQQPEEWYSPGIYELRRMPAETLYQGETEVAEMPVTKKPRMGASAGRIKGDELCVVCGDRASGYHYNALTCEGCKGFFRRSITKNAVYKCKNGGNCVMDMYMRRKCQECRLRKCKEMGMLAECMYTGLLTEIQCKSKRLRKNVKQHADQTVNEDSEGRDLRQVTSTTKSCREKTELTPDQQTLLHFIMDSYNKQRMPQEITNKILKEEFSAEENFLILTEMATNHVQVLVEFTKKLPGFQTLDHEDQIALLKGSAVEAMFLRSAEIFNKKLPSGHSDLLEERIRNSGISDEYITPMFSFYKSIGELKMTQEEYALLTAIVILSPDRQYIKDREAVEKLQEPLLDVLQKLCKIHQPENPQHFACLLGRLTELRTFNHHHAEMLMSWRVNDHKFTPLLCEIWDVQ
Chain of Steroid hormone receptor ERR1 (Homo sapiens) (P11474 whole entry, looked up, the tested form may be a part): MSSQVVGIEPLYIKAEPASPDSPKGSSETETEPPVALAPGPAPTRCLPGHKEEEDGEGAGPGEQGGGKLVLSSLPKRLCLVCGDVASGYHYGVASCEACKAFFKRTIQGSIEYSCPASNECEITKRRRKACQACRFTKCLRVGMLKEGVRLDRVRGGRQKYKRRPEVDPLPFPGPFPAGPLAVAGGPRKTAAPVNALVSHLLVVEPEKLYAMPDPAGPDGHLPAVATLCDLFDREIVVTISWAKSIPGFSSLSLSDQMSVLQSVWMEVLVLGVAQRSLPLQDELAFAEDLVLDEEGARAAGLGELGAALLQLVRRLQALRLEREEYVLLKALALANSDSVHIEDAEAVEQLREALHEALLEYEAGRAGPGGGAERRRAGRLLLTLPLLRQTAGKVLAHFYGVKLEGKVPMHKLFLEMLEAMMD
Chain of Nuclear receptor subfamily 1 group I member 3 (Homo sapiens) (Q14994 whole entry, looked up, the tested form may be a part): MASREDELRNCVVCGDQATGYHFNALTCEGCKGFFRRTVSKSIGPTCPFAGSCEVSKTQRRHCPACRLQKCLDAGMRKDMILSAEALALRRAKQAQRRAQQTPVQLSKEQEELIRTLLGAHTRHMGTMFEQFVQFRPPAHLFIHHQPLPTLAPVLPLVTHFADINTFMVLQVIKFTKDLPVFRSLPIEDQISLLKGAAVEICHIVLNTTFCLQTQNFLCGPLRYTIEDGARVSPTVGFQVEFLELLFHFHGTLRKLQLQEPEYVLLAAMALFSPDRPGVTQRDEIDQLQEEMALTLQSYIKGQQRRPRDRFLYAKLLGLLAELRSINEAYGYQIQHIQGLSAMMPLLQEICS

What is called AC50 is the concentration at which the activity in the assay is half-maximal. In the case of `O=[N+]([O-])c1ccc2c3c(cccc13)CC2`, the molecule was classed as inactive in [1], in assay [2], in assay [3], in assay [4], in assay [5] and in assay [6]. The outcome in assay [7], in assay [8], in assay [9], in assay [12], in assay [13] and in assay [14] was inactive. Besides, the molecule was classed as inactive in assay [15] and in assay [16]. In addition, the AC50 in assay [10] was 0.0823 µM (active); in assay [11], 11.5 µM (active).

Regarding `C(=NC1CCCCC1)=NC1CCCCC1`, the AC50 is 2.46 µM (active) in [1]; 2.33 µM (active) in [2]; 17.2 µM (active) in assay [5]; 3.69 µM (active) in assay [11]; 1.97 µM (active) in assay [13]. For the same molecule, the result in [3], in assay [4], in [6], in assay [7], in assay [8] and in assay [9] was inactive. The call in [10], in [12], in assay [14] and in assay [17] was inactive.

For `O=C(c1ccccc1)C(Cl)Cl`, the result in [1], in assay [2], in assay [6], in assay [7], in [9] and in assay [10] was inactive. For the same molecule, the molecule was called inactive in [12], in assay [18], in assay [14], in assay [17] and in assay [16]. Further, the AC50 in assay [3] is 25.7 µM (active); in [4] it was 25.2 µM (active); in [5], 26.4 µM (active); in assay [8] it was 25 µM (active); in assay [11], 7.69 µM (active); in assay [13], 25.1 µM (active).

With `COP(=S)(OC)Oc1ccc(Sc2ccc(OP(=S)(OC)OC)cc2)cc1`, the result in assay [1], in assay [3], in [4], in assay [5], in [6] and in assay [7] was inactive. Further, the call in [8], in assay [19] and in assay [12] was inactive. Moreover, the AC50 in assay [2] was 37.2 µM (active); in assay [9], 57.7 µM (active); in assay [10] it was 61.7 µM (active); in [11] it was 9.75 µM (active); in assay [13] it was 6.02 µM (active).
